Results filed as inconclusive are left out. A call without a number means that no potency is given here. Calls of active or inactive are those of the source. Calls come from the whole dose curve; as a rule, active = well fitted inhibition curve with a large enough effect; inconclusive = small, poorly fitted or top-dose-only effect; inactive = flat fitted curve, though single readings scatter.

Phospholipid hydroperoxide glutathione peroxidase GPX4 (Homo sapiens), sequence (P36969 whole entry, looked up): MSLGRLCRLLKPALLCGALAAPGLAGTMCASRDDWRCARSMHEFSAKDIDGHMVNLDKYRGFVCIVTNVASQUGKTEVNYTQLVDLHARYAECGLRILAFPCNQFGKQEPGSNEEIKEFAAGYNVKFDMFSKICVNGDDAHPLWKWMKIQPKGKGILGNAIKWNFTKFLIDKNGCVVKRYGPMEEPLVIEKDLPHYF

The experiment has as its target Phospholipid hydroperoxide glutathione peroxidase GPX4 (Homo sapiens) (UniProt P36969). The experiment in a line: Primary qHTS Assay for Inhibitors of Recombinant Selenoprotein Glutathione Peroxidase 4 (GPX4) (AID 1845192). Note: nearly all actives have a fitted effect of over 65% in size. The following applies: recombinant GPX4, GR-coupled NADPH fluorescence, 15 min; series mostly up to 50 µM. The procedure, abridged:
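NADPH consumption, followed by fluorescence at 340/450 nm between 0 and 15 min, reports GPX4 activity via coupled glutathione reductase (100 nM). Enzyme 200 nM was pre-exposed to compound 30 min; 0.5 mM cumene hydroperoxide and 1 mM GSH served as substrates.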
`O=[N+]([O-])c1cccc2cn[nH]c12`: the Potency entry was “inactive”.

Consider `Nc1nc2[nH]c(=O)cnc2c(=O)[nH]1`, for which the Potency entry was “inactive”.

In the case of `O=C1C2C=CC=CC2=NC(=S)N1CCN1CCC(=C(c2ccc(F)cc2)c2ccc(F)cc2)CC1` (stereo not given), the Potency result was “inactive”.

As to `Cc1nc(N=Nc2ccc(C(=O)O)cc2)c(COP(=O)(O)O)c(C=O)c1O`, the Potency result was “inactive”.

Regarding `COc1ccc2c(c1)c(CC(=O)O)c(C)n2C(=O)c1ccccc1`, the Potency entry is “inactive”.

Consider `CC(N)=NCCCC[C@@H](N)C(=O)O`, for which the Potency result was “inactive”.

For the compound `Cc1nc(N=Nc2ccc(S(=O)(=O)O)cc2S(=O)(=O)O)c(COP(=O)(O)O)c(C=O)c1O`, the Potency result is “inactive”.

For the compound `N[C@@H](CCCC(=O)O)C(=O)O`, the Potency entry is “inactive”.

On to `Oc1ccc(Cn2cc[nH]c2=S)cc1`, for which the Potency result is “inactive”.

Consider `NC1CCN(O)C1=O` (stereo not given), for which the Potency entry was “inactive”.

With `COc1ccc(C(=O)NCc2cccnc2)cc1C(=O)NCc1cccnc1`, the Potency entry was “inactive”.

On to `COc1cc(C(O)CO)ccc1O` (stereo not given), for which the Potency result was “inactive”.

As to `C[C@]12C=CC(=O)C=C1CC[C@@H]1C2=CC[C@]2(C)[C@@H](C(=O)CN3CCN(c4cc(N5CCCC5)nc(N5CCCC5)n4)CC3)CC[C@@H]12`, the Potency entry was “inactive”.

Turning to `NCCS(=O)O`, the Potency entry is “inactive”.

`N[C@@H](Cc1c[nH]c2ccccc12)C(=O)O`: the Potency entry is “inactive”.

In the case of `NC(C(=O)N[C@@H]1C(=O)N2C(C(=O)O)=C(Cl)CS[C@H]12)c1ccccc1` (stereo not given in full), the Potency entry is “inactive”.

In the case of `CN1CC(O)C(O)C(O)C1CO` (stereo not given), the Potency result was “inactive”.

With `CC(C)[C@@H]1CC[C@@H](C)C[C@@H]1P(=O)(c1ccccc1)c1ccccc1`, the Potency result is “inactive”.

As for `CN1Cc2sccc2C(c2ccc(O)c(O)c2)C1` (stereo not given), the Potency entry was “inactive”.

In the case of `CC1CCN(CC[C@H]2CCCN2S(=O)(=O)c2cccc(O)c2)CC1`, the Potency entry is “inactive”.

The record behind these values is PubChem BioAssay (NCATS).
